This passage reports Inhibition results from ChEMBL document CHEMBL1157539, “Thousands of chemical starting points for antimalarial lead identification” (Nature, 2010).

By Inhibition is commonly meant the percentage by which the read-out fell short of the control. A lower Inhibition goes with a response near the control.

In the first test the test system is Plasmodium falciparum. Put plainly: GSK_TCMDC: Inhibition of Plasmodium falciparum Dd2 in whole red blood cells, using parasite LDH activity as an index of growth. Test compounds present at 2uM. It counts as functional.
As for `CCOC(=O)c1ccc(-c2c(C(F)(F)F)noc2-c2cc(CC)c(OC)cc2O)o1`, the Inhibition is given as 95%. Still for that read-out and setting: for `CC(C)NCc1cccc(-c2cccc(-c3nc4cc(F)ccc4[nH]3)c2)c1.O=C(O)C(F)(F)F` the value was 85%; for `COc1ccc(-c2cccc(CNCc3ccc(F)cc3)c2)cc1S(=O)(=O)NCCN1CCCC1.O=C(O)C(F)(F)F`, 16%.

Turning to `O=C(/C=C/c1c(Cl)cccc1Cl)NC1CCC(CN2CCC(c3c[nH]c4ccncc34)CC2)CC1` (stereo not drawn), the Inhibition is 100%. Still for that read-out and setting: in the case of `Cc1c(Cc2ccccc2Br)cnc2nc(N)nc(N)c12.Cl` it was 97%. `CCc1ccc(NC(=O)c2ccc(CN3CCCN(Cc4ccc(C)s4)CC3)cc2)cc1.O=C(O)C(F)(F)F` yielded an Inhibition of 0%.

`CN(C)CCN(Cc1ccccc1)c1ccc([N+](=O)[O-])cc1C(F)(F)F.O=C(O)C(F)(F)F` gave an Inhibition of 89%. Still for that read-out and setting: in the case of `CCN(Cc1ccc(-c2ccc(C(F)(F)F)cc2)cc1)C(=O)Cn1c(SCc2cccc(F)c2F)cc(=O)c2cc(CN3CCCCC3)ccc21.Cl` it was 50%.

The test system of the next test is HepG2. The experiment in a line: GSK_TCMDC: Percent inhibition of human HepG2 cell line. Test compounds present at 10uM. It counts as functional.
Take `CO/C(=C\C=C\c1cc2cc(Cl)c(Cl)cc2[nH]1)C(=O)NCCCNC12CC3CC(CC(C3)C1)C2`: the Inhibition amounted to 29%.

Regarding `CCCCOc1ccc(CNCCCCCCNCc2ccc(OCCCC)c3ccccc23)c2ccccc12.CS(=O)(=O)O`, the Inhibition was 100%. On the same count and under the same terms, in the case of `CCCO[C@H](C(=O)OC)[C@@H](CC1Cc2ccccc2C1)C(=O)NCCC1=CCCCC1` it was 6%; in that of `CCOc1cc(/C=N/Nc2nc3ccccc3[nH]2)ccc1OCc1ccc([N+](=O)[O-])cc1`, 2%. Molecule `CCc1cn2c3c(cc(C(=O)N[C@@H](Cc4ccccc4)[C@H](O)CNCc4ccccc4C)cc13)N(C)S(=O)(=O)CC2.O=CO` gave an Inhibition of 3%. Same read-out and setting: for `N#Cc1ccc(-c2ccc(C(=O)NCCCCN3CCC(c4ccc5c(c4OCC(N)=O)CCCC5)CC3)cc2)cc1` the value was 21%. On the same count and under the same terms, for `O=[N+]([O-])c1ccc2c(-c3ccccc3)c(-c3ccccc3)n(O)c2c1` the value was 8%; for `CC1CCCCN1S(=O)(=O)c1ccc(NC(=O)c2cc(-c3ccccc3O)n[nH]2)cc1` (stereo not drawn), 26%; for `CC(=O)NCCNc1nccc(N2CCc3ncnc(Nc4ccc(OCc5ccccn5)c(Cl)c4)c3C2)n1`, 0%. Still for that read-out and setting: in the case of `Cl.O=S(=O)(NCCCN1CCOCC1)c1ccc2nccc(Nc3ccc(Oc4ccccc4)cc3)c2c1` it was 1%. Regarding `CCCCn1c(Sc2ccc(C#N)c([N+](=O)[O-])c2)nnc1-c1cc(OC)cc(OC)c1`, the Inhibition is 7%.

Consider `Cc1nc2ccc3ccc(CNc4ccc(C(=O)N[C@@H](CCC(=O)O)C(=O)N[C@@H](Cc5cccs5)C(=O)O)c(F)c4)cc3c2c(=O)[nH]1`, for which the Inhibition is listed as 43%.

`CCc1cccc2sc(N3CCN(C(=O)c4ccc([N+](=O)[O-])o4)CC3)nc12`: the Inhibition was found to be 2%.

Molecule `Oc1cc(NCCCNC2CCc3c(Cl)cc(Cl)cc32)nc2ccccc12` (stereo not drawn) yielded an Inhibition of 3%. The same measure, in the same setting: in the case of `COc1ccc2nccc(NC(=O)C3CCC(NCc4ccc5c(c4)NC(=O)CS5)CC3)c2c1` (stereo not drawn) it was 0%. Regarding `O=C(NC1CCN(Cc2ccc(F)cc2)CC1)c1ccc(-c2cccc(C(F)(F)F)c2)s1.O=C(O)C(F)(F)F`, the Inhibition came out at 88%.

`C(=N\Nc1nccc2sc(-c3cccnc3)cc12)/c1cccnc1`: the Inhibition is recorded as 5%. Same read-out and setting: in the case of `CC(=O)N(C)c1cccc(C(=O)Nc2cccc(-c3cccc(-c4nc5cccc(C)c5[nH]4)c3)c2)c1` it was 15%. Take `Fc1ccc(-c2cncc(-c3ccc(F)cc3)n2)cc1`: the Inhibition is reported as 7%. Turning to `CN1CCN(c2cc(-c3ccncc3)nc(-c3cccnc3)n2)CC1`, the Inhibition was 13%.

`Cc1ccc(F)c(C(=O)Nc2cccc(-c3nn4ccccc4c3-c3ccnc(Nc4cccc(F)c4)n3)c2)c1F` returned an Inhibition of 35%. Still for that read-out and setting: in the case of `CCn1c(-c2nonc2N)nc2c(-c3cccc(NC(=O)Nc4ccc(Cl)cc4)c3)ncc(OCCCN)c21.O=C(O)C(F)(F)F` it was 26%; in that of `Cc1ccccc1NC(=S)NC1CCN(CCCCCNC(=O)/C=C/c2ccc(Cl)c(Cl)c2)CC1`, 14%. The same measure, in the same setting: for `COc1cc2c(cc1C(F)(F)F)N(C(=O)Nc1cc(F)cc(-c3cccnn3)c1)CC2` the value was 21%; for `Cc1cc(N2CCN(C3CCCCC3)CC2)nc2cccc(O)c12`, 12%; for `NCCNc1ccc([N+](=O)[O-])cc1C(=O)Nc1cccc(C(F)(F)F)c1`, 1%. In turn, `Br.COc1ccc(OCCCON2C(=N)N=C(N)NC2(C)C)cc1` had an Inhibition of 55%. The same measure, in the same setting: for `COc1cccc(NC(=O)N2CCOC(CCN3CCC4(CCc5ccccc54)CC3)(c3ccc(Cl)c(Cl)c3)C2)c1` (stereo not drawn) the value was 97%. `COc1cc2nc(N3CC(C)N(C(=O)Cc4ccc(-c5ccccc5)cc4)C(C)C3)nc(N)c2cc1OC` (stereo not drawn) came in with an Inhibition of 26%. Same read-out and setting: for `O=C(Nc1nc2ccc(Cl)cc2s1)c1csnn1` the value was 15%.

`O=C(Nc1ccc(Oc2ccccc2)cc1)N1CCC(CCN2CCC(c3c[nH]c4ccccc34)CC2)CC1` registered an Inhibition of 42%. On the same count and under the same terms, for `CN(Cc1cccc(O)c1)C1CCCN(c2cc(NC(=O)c3ccc(F)cc3)ccn2)C1.O=C(O)C(F)(F)F` (stereo not drawn) the value was 8%; for `CCOC(=O)c1ccc(-c2c(C(F)(F)F)noc2-c2cc(CC)c(OC)cc2O)o1`, 0%.

The molecule `CC(C)NCc1cccc(-c2cccc(-c3nc4cc(F)ccc4[nH]3)c2)c1.O=C(O)C(F)(F)F` returned an Inhibition of 20%. Still for that read-out and setting: in the case of `COc1ccc(-c2cccc(CNCc3ccc(F)cc3)c2)cc1S(=O)(=O)NCCN1CCCC1.O=C(O)C(F)(F)F` it was 20%; in that of `O=C(/C=C/c1c(Cl)cccc1Cl)NC1CCC(CN2CCC(c3c[nH]c4ccncc34)CC2)CC1` (stereo not drawn), 78%; in that of `Cc1c(Cc2ccccc2Br)cnc2nc(N)nc(N)c12.Cl`, 67%.

Consider `CCc1ccc(NC(=O)c2ccc(CN3CCCN(Cc4ccc(C)s4)CC3)cc2)cc1.O=C(O)C(F)(F)F`, for which the Inhibition was 48%. The same measure, in the same setting: for `CN(C)CCN(Cc1ccccc1)c1ccc([N+](=O)[O-])cc1C(F)(F)F.O=C(O)C(F)(F)F` the value was 40%. As for `CCN(Cc1ccc(-c2ccc(C(F)(F)F)cc2)cc1)C(=O)Cn1c(SCc2cccc(F)c2F)cc(=O)c2cc(CN3CCCCC3)ccc21.Cl`, the Inhibition amounted to 95%.
